Compound activity as filed in PubChem.
CHX counter – Cycloheximide Counterscreen for Small Molecule Inhibitors of Shiga Toxin | cell reporter, cycloheximide protein synthesis inhibition counterscreen | AID 2314, 2010 | max response, % | 300,000 tested, 12% active; in the data active = max response mostly above about 13%, no sharp cut-off; inactive = mostly below about 14%; note: read at 38.3 µM for the half of the compounds with a filed dose; 0% is about no effect
Pf growth 96h – Primary qHTS for delayed death inhibitors of the malarial parasite plastid, 96 hour incubation; P. falciparum luciferase reporter growth, 96 h; Potency, µM (top dose mostly 28.7 µM), inactives show at the highest dose activity change, negative = inhibition, hits mostly inhibitors; 320,000 tested, 6.9% active; note: potency is the fitted concentration of half-maximal effect; % is set by controls: 0 for no effect and ±100 for the full control effect
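Cell-based qHTS: luciferase-tagged P. falciparum in erythrocytes (2% hematocrit, 0.05% parasitemia final) incubated with compounds for 96 hours, 37 C, 5% CO2; luciferase detection reagent then added and luminescence measured.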
HCMV inh – qHTS Assay for inhibitors of the human cytomegalovirus (HCMV). HFF cells, HCMV-luciferase reporter, 72 h; stronger effect = lower value. activity change, negative = inhibition, % at 57.5 µM. 410,000 tested, 4.5% active. AID 1259415, 2018; in the data active = activity change below about -60%; inconclusive = no clear call, values can overlap the other calls; inactive = above about -39%; note: % is set by controls: 0 for no effect and ±100 for the full control effect
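Luciferase read-out from HCMV-luciferase-infected HFFs (MOI 1 PFU/cell) 72 h post infection at 37C; compounds added after 16 h cell attachment; activity normalized between buffer-only basal and Salinomycin (10uM) inhibitor controls.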
Shiga inhibitor – A qHTS for Small Molecule Inhibitors of Shiga Toxin; inhibition, % at 38.7 µM; Vero cells, Shiga toxin protein synthesis inhibition reporter; AID 2315, 2010; 290,000 tested, 9.2% active; in the data active = inhibition mostly above about 28%, no sharp cut-off; inactive = mostly below about 43%; note: 0% is about no effect
Pf growth 48h – Primary qHTS for delayed death inhibitors of the malarial parasite plastid, 48 hour incubation; 310,000 tested, 5.9% active; AID 504832, 2011; P. falciparum luciferase growth in erythrocytes, 48 h; Potency, µM (top dose mostly 28.7 µM), inactives show top-dose activity change, negative = inhibition, most hits filed as inhibitors; note: potency is the fitted concentration of half-maximal effect; % is set by controls: 0 for no effect and ±100 for the full control effect
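Luciferase-expressing P. falciparum in infected erythrocytes (2% hematocrit, 0.1% parasitemia final) in RPMI 1640/0.5% Albumax were exposed to compound for 48 hours at 37 C, 5% CO2; growth read as luminescence.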
HCV inh – qHTS Assay for Inhibitors of Hepatitis C Virus (HCV); Huh7.5.1 HCVcc-Cre infection, luciferase reporter, 44 h; Potency, µM (series often up to 41.8 µM), for the others: top-dose activity change, negative = inhibition, most hits filed as inhibitors; 340,000 tested, 3.4% active; AID 651820, 2012; note: potency is the fitted concentration of half-maximal effect; % is set by controls: 0 for no effect and ±100 for the full control effect
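Luciferase read-out (15 sec integration) after a 15 min room-temperature substrate step quantifies HCVcc-Cre infection. Cells, 1,000 per well, had compound added 4 h post-plating, then virus at ~0.5 moi, and were cultured 44 h.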
Starred values were filed as active, the others as inactive; [ ] = remark or other dose. A selection: hits, their analogues and other compounds. The true share with any hit is near 21%. Unless noted, calls come from the whole dose curve; as a rule, active = well fitted inhibition curve with a large enough effect; inconclusive = small, poorly fitted or top-dose-only effect, or another doubt; inactive = no such curve, though single readings can be large or run the other way.

`COc1cc(O)c(C(CC(=O)N2CCCCC2)c2ccc(N(C)C)cc2)c(OC)c1` (stereo unspecified) gave CHX counter 1.0, Pf growth 96h 23.5%, HCMV inh 0.5, Shiga inhibitor 23.2, Pf growth 48h 17.1% and HCV inh 14.7%.
`C=CCOc1ccc(Br)cc1/C=C1/SC(=Nc2ccc(C(=O)O)cc2)NC1=O` gave CHX counter -3.3, Pf growth 96h inconclusive, HCMV inh -14.8, Shiga inhibitor -12.0, Pf growth 48h -24.4% and HCV inh 7.3%.
For O=C(CCC(=O)N1CCOc2ccccc21)NC1CCCCCC1 the results were CHX counter 6.6*, Pf growth 96h 9.3%, HCMV inh 28.9, Shiga inhibitor 12.6, Pf growth 48h -14.2% and HCV inh 0.5%.
For COc1cc(/C=N/Nc2nc(Nc3ccccc3)nc(N3CCCCC3)n2)ccc1OCC(=O)O the results were CHX counter 8.4, Pf growth 96h inconclusive, HCMV inh -36.1, Shiga inhibitor 9.0, Pf growth 48h 130.2% and HCV inh 19.8%.
`CC(C)c1ccc(N2C(=O)CS(=O)(=O)C23C(=O)N(Cc2cccc(F)c2)c2ccccc23)cc1` (stereo unspecified) gave HCMV inh -25.8.
Screening O=C(Nc1ccc(S(=O)(=O)NCc2ccco2)cc1)c1cccc(F)c1 returned CHX counter 17.7, Pf growth 96h 26.0%, HCMV inh 23.4, Shiga inhibitor 37.4*, Pf growth 48h 24.9% and HCV inh -20.8%.
Screening Cc1ccccc1CN1C(=O)C(O)(CC(=O)c2ccccc2)c2cc(Cl)ccc21 (stereo unspecified) returned HCMV inh -28.0.
`NC(=S)N/N=C/c1ccc(-c2ccc(Cl)c(Cl)c2)o1` gave CHX counter 20.0*, HCMV inh 123.5, Shiga inhibitor 32.9 and HCV inh inconclusive.
For CCOC(=O)C1CCN(S(=O)(=O)c2cn(C)cn2)CC1 the results were CHX counter 0.6, Pf growth 96h 37.5%, HCMV inh 18.4, Shiga inhibitor -4.5, Pf growth 48h 17.9% and HCV inh 3.3%.
Screening Cc1ccccc1NC(=O)Cn1nc(C(=O)O)c2ccccc2c1=O returned CHX counter -6.3, Pf growth 96h 4.4%, HCMV inh 19.3, Shiga inhibitor -6.3, Pf growth 48h 16.8% and HCV inh 4.0%.
COc1ccc(Cn2c(-c3ccc(OC)c(O)c3)nc3ccccc32)cc1O was read as CHX counter 26.8*, Pf growth 96h 25.0%, HCMV inh 14.0, Shiga inhibitor 75.2*, Pf growth 48h -10.8% and HCV inh -4.0%.
`COc1ccc(NC(=O)c2nc[nH]c2C(=O)N[C@@H](C)C(=O)OC(C)(C)C)cc1` gave CHX counter -2.5, Pf growth 96h inconclusive, HCMV inh 50.5, Shiga inhibitor 2.4, Pf growth 48h inconclusive and HCV inh -14.4%.
COc1ccccc1/C=N/NC(=O)c1ccccc1Cl was read as CHX counter 15.3, Pf growth 96h -0.3%, HCMV inh -16.5, Shiga inhibitor 3.1, Pf growth 48h -3.8% and HCV inh -4.8%.
COc1ccc(NC(=O)CN(C)C(=O)CNC(=O)c2cccs2)cc1 was read as CHX counter 1.5, Pf growth 96h 13.6%, HCMV inh -22.3, Shiga inhibitor -10.3 and Pf growth 48h 12.1%.
Screening O=C(c1ccc2c(c1)N(Cc1ccc(Cl)cc1)C(=O)c1ccccc1S2(=O)=O)N1CCN(c2ccccn2)CC1 returned HCMV inh -18.9.
Screening C=C(C)C(=O)Oc1ccc(N2C(=O)CCC2=O)cc1 returned CHX counter 17.1*, Pf growth 96h -16.9%, HCMV inh -21.1, Shiga inhibitor 17.8, Pf growth 48h 28.4% and HCV inh 16.2%.
Screening Cc1nn(-c2ccccn2)c2c1-c1nc(N)ncc1CC2 returned CHX counter 36.3*, HCMV inh 4.1, Shiga inhibitor 49.3*, Pf growth 48h 36.0% and HCV inh -20.3%.
For CCN(CC(=O)Nc1ccccc1SC)Cc1nc2ccccc2c(=O)[nH]1 the results were CHX counter -2.5, Pf growth 96h -16.2%, HCMV inh 18.8, Shiga inhibitor -2.9, Pf growth 48h 55.1% and HCV inh 11.2µM*.
`Cc1ccc(-c2ccc(S(=O)(=O)N3CCCC3)cc2)cc1` gave CHX counter -3.6, Pf growth 96h 31.1%, HCMV inh 12.8, Shiga inhibitor -4.9, Pf growth 48h -14.5%[5.75 µM] and HCV inh 15.7%.
Screening O=C(CCC(=O)Nc1ccccc1Cl)NNC(=O)Nc1cccc([N+](=O)[O-])c1 returned CHX counter 8.0, Pf growth 96h 0.0%, HCMV inh -3.1, Shiga inhibitor -3.7, Pf growth 48h inconclusive and HCV inh 21.1%.
Screening CC(O)[C@H]1CN=C(N)N1CCCCC1CCCCC1 (stereo partly specified) returned CHX counter -6.3, Pf growth 96h 3.29µM*, HCMV inh -30.8, Shiga inhibitor -5.0, Pf growth 48h 9.28µM* and HCV inh 11.2%.
For COc1ccc(-c2nnc(-c3cccnc3)o2)cc1 the results were CHX counter 27.7*, Pf growth 96h 42.5%, HCMV inh 41.9, Shiga inhibitor 61.5*, Pf growth 48h 111.3% and HCV inh 2.2%.
Screening CS(=O)(=O)N1CCc2cc(C(=O)Nc3ccc(Cl)cc3)ccc21 returned CHX counter 16.8*, Pf growth 96h 55.3%, HCMV inh -0.2, Shiga inhibitor 13.0, Pf growth 48h -19.9% and HCV inh inconclusive.
For O=C(CN1CCCC1)Nc1ccc(S(=O)(=O)N2CCCCC2)cc1 the results were CHX counter -1.2, Pf growth 96h inconclusive, HCMV inh -22.5, Shiga inhibitor -9.3, Pf growth 48h 6.8% and HCV inh inconclusive.
For COc1ccc(N2CCN(C(=O)COC(=O)c3cc(S(=O)(=O)N(C)C)ccc3N3CCCC3)CC2)cc1 the results were Pf growth 96h inconclusive, HCMV inh -4.1, Pf growth 48h 10.4µM* and HCV inh 4.2%.
`Cn1ccnc1SCC(=O)c1c[nH]c2ccccc12` gave CHX counter 43.7*, Pf growth 96h 411.2%, HCMV inh 81.9, Shiga inhibitor 78.0*, Pf growth 48h inactive and HCV inh 4.7%.
Screening COc1ccc(/C=C/c2cc[n+](C(=O)Cc3ccccc3)cc2)cc1 returned CHX counter 3.7, Pf growth 96h inconclusive, HCMV inh -107.8*, Shiga inhibitor 7.0, Pf growth 48h inconclusive and HCV inh -25.0%.
`COc1ccc(NS(=O)(=O)c2cc(NC(=O)C3CC3)ccc2N2CCOCC2)cc1` gave CHX counter -2.1, Pf growth 96h -24.6%, HCMV inh inconclusive, Shiga inhibitor 8.2, Pf growth 48h inconclusive and HCV inh -24.1%.
For Clc1ccc(OCCSc2ncccn2)c2ccccc12 the results were CHX counter 38.6*, Pf growth 96h 14.1%, HCMV inh -13.9, Shiga inhibitor 90.9*, Pf growth 48h 14.9% and HCV inh inconclusive.
